Assay results from PubChem BioAssay AID1347074 (Center for Chemical Genomics, University of Michigan, 2019).
About 2,800 (6%) of roughly 47,000 compounds were called active. Many of the other results were omitted from the sample, so actives are more common in it than they were. Unmarked numbers belong to inactive results. No stated cut-off is given here; in the data, active means z-score above about 3 (passing the limit was not always enough); inactive means the rest.

Target: Endoribonuclease Dicer (Homo sapiens) (UniProt Q9UPY3)
Sequence (Q9UPY3 whole entry, looked up): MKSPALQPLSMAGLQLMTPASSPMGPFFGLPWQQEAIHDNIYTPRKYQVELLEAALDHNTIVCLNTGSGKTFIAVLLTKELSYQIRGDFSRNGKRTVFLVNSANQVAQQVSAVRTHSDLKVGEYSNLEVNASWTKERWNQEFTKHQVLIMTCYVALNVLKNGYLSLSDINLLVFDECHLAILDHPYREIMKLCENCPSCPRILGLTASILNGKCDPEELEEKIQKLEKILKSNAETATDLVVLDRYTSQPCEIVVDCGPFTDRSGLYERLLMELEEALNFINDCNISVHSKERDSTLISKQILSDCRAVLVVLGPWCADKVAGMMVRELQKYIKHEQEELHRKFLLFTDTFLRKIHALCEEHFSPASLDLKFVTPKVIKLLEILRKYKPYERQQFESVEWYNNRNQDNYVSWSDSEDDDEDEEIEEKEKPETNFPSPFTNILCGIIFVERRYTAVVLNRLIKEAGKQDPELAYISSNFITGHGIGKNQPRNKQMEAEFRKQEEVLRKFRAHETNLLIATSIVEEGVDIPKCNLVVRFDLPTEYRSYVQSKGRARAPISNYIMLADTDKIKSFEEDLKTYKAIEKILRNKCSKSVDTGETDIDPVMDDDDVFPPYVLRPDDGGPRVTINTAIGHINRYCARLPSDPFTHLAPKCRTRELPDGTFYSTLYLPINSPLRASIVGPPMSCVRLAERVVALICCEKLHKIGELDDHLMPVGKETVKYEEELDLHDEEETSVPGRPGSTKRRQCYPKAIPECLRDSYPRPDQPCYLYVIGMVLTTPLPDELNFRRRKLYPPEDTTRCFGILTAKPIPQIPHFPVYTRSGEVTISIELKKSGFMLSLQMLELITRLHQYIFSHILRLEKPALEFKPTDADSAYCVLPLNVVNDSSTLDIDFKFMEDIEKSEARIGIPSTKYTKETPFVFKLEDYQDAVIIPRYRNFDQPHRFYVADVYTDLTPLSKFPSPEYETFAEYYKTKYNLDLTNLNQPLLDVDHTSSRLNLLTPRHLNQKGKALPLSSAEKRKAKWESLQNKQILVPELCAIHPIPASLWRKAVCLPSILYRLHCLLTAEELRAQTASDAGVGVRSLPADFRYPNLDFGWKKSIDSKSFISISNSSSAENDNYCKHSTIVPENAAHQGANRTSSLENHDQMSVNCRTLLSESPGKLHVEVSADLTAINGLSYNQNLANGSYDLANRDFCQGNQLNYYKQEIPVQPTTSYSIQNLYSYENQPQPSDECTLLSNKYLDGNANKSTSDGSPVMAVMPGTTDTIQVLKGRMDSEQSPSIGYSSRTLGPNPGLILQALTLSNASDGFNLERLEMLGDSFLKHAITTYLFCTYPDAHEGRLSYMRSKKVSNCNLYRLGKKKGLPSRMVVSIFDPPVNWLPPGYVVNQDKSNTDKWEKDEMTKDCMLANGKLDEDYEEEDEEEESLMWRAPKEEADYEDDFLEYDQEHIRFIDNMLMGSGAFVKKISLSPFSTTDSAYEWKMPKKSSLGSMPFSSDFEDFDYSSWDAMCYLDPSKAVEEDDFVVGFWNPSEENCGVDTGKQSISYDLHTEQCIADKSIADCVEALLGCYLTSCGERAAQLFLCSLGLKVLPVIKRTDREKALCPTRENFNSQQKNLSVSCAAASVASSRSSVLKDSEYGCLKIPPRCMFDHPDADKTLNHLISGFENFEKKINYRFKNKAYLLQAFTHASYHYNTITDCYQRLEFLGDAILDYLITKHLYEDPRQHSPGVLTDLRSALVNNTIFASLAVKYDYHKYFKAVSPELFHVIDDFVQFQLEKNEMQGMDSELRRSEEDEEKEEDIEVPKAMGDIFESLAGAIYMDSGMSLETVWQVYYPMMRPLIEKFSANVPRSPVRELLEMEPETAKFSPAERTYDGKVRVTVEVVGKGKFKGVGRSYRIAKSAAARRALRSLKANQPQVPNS
Assay: Dicer cleavage of pre-miR-21 blockers – biochemical, cat-ELCCA, chemiluminescence, primary screen (AID 1347074);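 further: plate controls were vehicle for no effect and no enzyme for full effect; higher signal means more uncleaved substrate so more Dicer inhibition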
Settings: cat-ELCCA pre-miR-21 Dicer processing, at 25 µM, hits give high values

Row | SMILES | z-score
1 | O=C(NCc1ccco1)c1nc2ncccn2n1 | 0.13
2 | CSc1sc(C(=O)NNC(=S)Nc2ccccc2Cl)c2c1C(O)CCC2 (stereo not given) | 6.52 (active)
3 | O=C1Nc2ccccc2C12NNC(=S)NN2 | 8.53 (active)
4 | CC(C)C(=O)NNc1ncc(C(F)(F)F)cc1Cl | 0.4
5 | O=C1NNC(c2ccccc2)=N/C1=C\c1ccc(Cl)cc1 | -3.16
6 | CC12c3ccccc3C(c3ccccc31)C1C(=O)N(c3ccc(C(=O)O)cc3)C(=O)C12 (stereo not given) | 0.79
7 | CCc1ccc(C(=O)/C=C/Sc2nc3ccccc3o2)cc1 | 1.33
8 | CNNC(=S)Nc1ccc(F)c(C)c1 | 1.79
9 | Cc1ncc([N+](=O)[O-])n1CCOC(=O)c1ccc(Br)cc1 | -0.13
10 | Cc1oc2ccc(NS(=O)(=O)c3ccc4c5c(cccc35)C(=O)N4)cc2c1C(=O)OC(C)C | 2.44
11 | COC(=O)c1ccc([C@@H]2Nc3ccc(F)cc3[C@@H]3C=CC[C@@H]32)cc1 | 0.68
12 | COc1ccc(-c2cc(C)nc3nc(N)nn23)cc1 | -1.68
13 | O=c1ccn(C2CCCO2)c(=O)n1Cc1ccccc1F (stereo not given) | 0.96
14 | O=C(c1ccco1)N1CCC2(Cl)CCCCC2C1c1ccccc1 (stereo not given) | -2.84
15 | COc1ccccc1-c1coc2cc(OC(=O)c3ccccc3Cl)ccc2c1=O | 0.93
16 | O=C(CN1C(=O)c2ccccc2S1(=O)=O)NC1CCCCC1 | 1.13
17 | COc1ccc(-c2cc3nccc(-c4cc(F)ccc4O)n3n2)cc1 | 1.88
18 | CC(C)OC(=O)Cn1nc(C(F)(F)F)c2c1CCCC2 | 0.31
19 | COC(=O)c1c(C)oc2ccc(N(C(=O)Oc3ccccc3)S(=O)(=O)c3ccccc3)cc12 | -0.23
20 | O=C(NCc1ccccc1)c1cc2sccc2s1 | 3.86 (active)
21 | CC(C)Cn1c(Cn2c3ccccc3c3ccccc32)n[nH]c1=S | 3.9 (active)
22 | N#Cc1cccc(CSc2ncnc(N)n2)c1 | 3.87 (active)
23 | Cc1cccc(C)c1NC(=S)N1CCc2ccccc2C1 | -2.91
24 | CCOC(=O)C1Cn2c(nc3c(c2=O)C(C)(CC)Cc2ccccc2-3)S1 (stereo not given) | 3.52 (active)

Row | SMILES | z-score
25 | COc1ccc(-c2cn3ccc(C)cc3n2)cc1F | 3.54 (active)
26 | O=C(OCCN1CCOCC1)C1(c2ccccc2)CCCCC1 | -0.8
27 | O=c1c2c(-c3ccc(Cl)cc3)csc2nc2c3ccccc3c(N3CCN(CCO)CC3)nn12 | -0.37
28 | COc1ccc(N2CCN(Cc3nc4c(c(=O)n(C)c(=O)n4C)n3CC(=O)C(C)(C)C)CC2)cc1 | -2.02
29 | CCOC(=O)c1sc(N2C(=O)c3oc4ccccc4c(=O)c3C2c2cccs2)nc1C (stereo not given) | 1.43
30 | Cc1nc2cc(NCc3ccccn3)ccc2n1C | 3.02 (active)
31 | CCOC(=O)C(C)Oc1ccc2c(=O)c(-c3ccc(OC)c(OC)c3)c(C(F)(F)F)oc2c1 (stereo not given) | 0.03
32 | CCOC(=O)c1c(C)oc2ccc(OCc3ccc(C(=O)OC)cc3)cc12 | 0.32
33 | Nc1cc(-c2ccccc2)nn1-c1ccccc1 | -0.41
34 | N#C/C(=C\c1sccc1Oc1ccccc1)S(=O)(=O)c1ccc(Cl)cc1 | -1.9
35 | Cc1ccc(N2CC(=O)N(/N=C/c3ccc4c(c3)OCO4)CC2=O)cc1 | 3.3 (active)
36 | Cc1ccc(O)c(C2=NN3C(C2)c2cc(Cl)ccc2OC3c2ccncc2)c1 (stereo not given) | -0.01
37 | Cc1cc(-c2cccs2)c2c(N)c(C(=O)c3ccccc3)sc2n1 | 0.82
38 | COC(=O)C(C)N(C#N)c1nc(N(C)C)nc(N(C)C)n1 (stereo not given) | 5.93 (active)
39 | Cc1nc(-c2cc(C#N)c(SCCNS(=O)(=O)c3ccc(Cl)cc3Cl)nc2C)cs1 | -0.5
40 | COc1ccc(-c2nn3c(-c4ccccc4)nnc3s2)cc1OC | -0.95
41 | CS(=O)(=O)N(CC(=O)O)c1cccc2ccccc12 | -1.7
42 | Fc1ccc(Nc2nnns2)cc1 | 2.65
43 | COC(=O)c1sccc1NNS(=O)(=O)c1ccc(C)cc1 | 0.67
44 | COc1ccc(OC)c(NC(=O)Cn2cc(C(=O)C3CC3)c3ccccc32)c1 | 0.03
45 | O=C(O)/C=C/C(=O)N1CCN(c2nccc(C(F)(F)F)n2)CC1 | 0.2
46 | CCCCN1C(=O)C2(/C(=C(/O)c3ccc(F)cc3)C(=O)C(=O)N2CCCOC)c2ccccc21 (stereo not given) | 2.27
47 | Cc1cc(C)c(C#N)c(Nc2cccc(Br)c2)n1 | 0.66
48 | CCCCC1(C2CC(=O)N(c3ccccc3)C2=O)C(=O)N(c2ccccc2)N(c2ccccc2)C1=O (stereo not given) | 1.04

Row | SMILES | z-score
49 | COc1ccc(-c2noc(-c3ccc(Br)cc3)n2)cc1 | 1.15
50 | Cc1onc(-c2c(Cl)cccc2Cl)c1C(=O)N=S(C)(C)=O | 0.49
51 | O=C(Nc1ccc2c(c1)OCC1CCCN21)C1=Cc2ccccc2OC1 (stereo not given) | 4.37 (active)
52 | COc1ccc(-c2cc(C(F)(F)F)nc(SCC(=O)NC3CC3)n2)cc1OC | -0.37
53 | Fc1ccc(NC2=NCCN=C(Nc3ccc(F)cc3F)SS2)c(F)c1 | -0.47
54 | O=C(Oc1ccc(Br)cc1)c1cccnc1 | 5.46 (active)
55 | CCCCCc1c(C)nc(N2CCN(Cc3ccc4c(c3)OCO4)CC2)[nH]c1=O | 3.11 (active)
56 | O=S(=O)(c1cc(Cl)ccc1Cl)N1c2ccccc2OC1c1ccc(Cl)c(Cl)c1 (stereo not given) | -0.36
57 | COC(=O)COc1c(C)cc(-c2nn(C)c(=O)c3ccccc23)cc1C | -1.18
58 | Nc1cccc2c(S(=O)(=O)N3CCCCC3)cccc12 | -1.6
59 | Fc1ccc(-c2cc3ncc4c(n3n2)-c2cc(F)ccc2OC4)cc1 | -1.86
60 | CCc1ccc(C(=O)/C=C/Sc2ccccn2)cc1 | 4.22 (active)
61 | CS(=O)(=O)N1N=C(c2c(-c3ccccc3)c3cc(Cl)ccc3[nH]c2=O)CC1c1cccs1 (stereo not given) | 0.27
62 | O=C(O)Cc1ccc(-c2ccccc2)cc1 | -0.37
63 | O=C(Nc1cccc(F)c1)c1sc2ccccc2c1Cl | 4.06 (active)
64 | C=CCOc1ccc2c(=O)cc(C(=O)OCC)oc2c1 | -0.35
65 | CN(C)S(=O)(=O)N(CC(=O)NC1CC2CCC1C2)c1ccccc1 (stereo not given) | -1.13
66 | O=C1NC(c2ccccc2)=N/C1=C/c1ccc(F)cc1 | 3.84 (active)
67 | O=C(O)C1Nc2ccc(Cl)cc2C2C=CCC12 (stereo not given) | 15.4 (active)
68 | CC(C)(C)c1cc2nc(-c3ccc4c(c3)CCC4)cc(C(F)(F)F)n2n1 | -1.01
69 | CCCOc1ccc(N2C(=O)CC(N3CCC(C)CC3)C2=O)cc1 (stereo not given) | 1.2
70 | O=C1CC(c2ccccc2)N(c2ccc(OC(F)(F)F)cc2)C(=S)N1 (stereo not given) | -0.98
71 | CCCc1cc(=O)oc2c1c(C)nn2-c1cccc(Cl)c1 | -1.83
72 | O=C(O)c1cnc(NCc2ccccc2)s1 | -1.01

Row | SMILES | z-score
73 | Cc1nc2cc(CO)ccc2n1-c1ccccc1 | -1.15
74 | CCOC(=O)c1cnn2c1nc(Oc1cc(C(F)(F)F)cc(C(F)(F)F)c1)c1ccccc12 | -0.15
75 | CN(C)CCN1C(=O)C(=O)/C(=C(/O)c2ccc(F)cc2)C1c1cccs1 (stereo not given) | 1.06
76 | CCOC(=O)c1c(C)[nH]c(=O)c([N+](=O)[O-])c1O | 0.2
77 | COC(=O)C1=C(C)NC2=C(C(=O)CC(C)(C)C2)C1c1cc(Cl)c(O)c(OC)c1 (stereo not given) | 3.12
78 | CN(C)c1ccc(NC(=O)CSc2nc(-c3ccco3)cc(C(F)(F)F)n2)cc1 | -1.78
79 | Cc1cc(C)c(S(=O)(=O)N2CCc3ccccc3C2)c(C)c1 | 0.07
80 | Cc1cccc(Cl)c1N=C(N)N=C(N)N | 1.97
81 | O=C(C1Sc2nnc(-c3ccccc3)n2NC1c1ccc(F)cc1)N1CCOCC1 (stereo not given) | 2.92
82 | O=C(CSc1ncnc2c1sc1nc(N3CCOCC3)c3c(c12)CCCC3)N1CCCCC1 | -0.18
83 | CCCN1C(=O)C2(/C(=C(/O)c3ccc(F)cc3)C(=O)C(=O)N2CCCN(C)C)c2ccccc21 (stereo not given) | -0.34
84 | O=C(Oc1ccc2ccccc2c1)c1ccncc1 | 0.81
85 | O=C(NC1(NCc2ccc(Cl)cc2)C(=O)c2ccccc2C1=O)c1ccc(C(F)(F)F)cc1 | 0.41
86 | Fc1ccc2onc(-c3cnn(-c4ccccc4)c3)c2c1 | 3.3 (active)
87 | Cc1nc(N/N=C2\CCCc3ccccc32)sc1C | 0.78
88 | COC(=O)CCS(=O)(=O)c1ccc2ccccc2c1 | 1.34
89 | Cc1c(C)c(C)c(CSCC(=O)N/N=C/C=C/c2ccccc2)c(C)c1C | 1.61
90 | CCc1c(C)nc2cc(-c3ccc(Br)cc3)[nH]n2c1=O | 1.4
91 | CCOC(=O)c1sc(SC)c2c1-c1ccccc1N(C)S2(=O)=O | -1.61
92 | Cc1cc(C)c2c(n1)sc1c(=O)n(C)cnc12 | 1.74
93 | Cc1c(Cc2c(F)cccc2Cl)c(=O)oc2cc(OC(=O)c3ccccc3Cl)ccc12 | -0.2
94 | Cc1cc(NC(=O)CC(CC(=O)O)c2ccccc2)n(C)n1 (stereo not given) | -1.02
95 | CC(C)OC(=O)C1C(=O)CC(C)(O)C(C(=O)OC(C)C)C1c1ccc(Br)cc1 (stereo not given) | -1.31
